# Biological target: AMP-activated protein kinase, AMPK (Homo sapiens) (UniProt P54646+O43741+P54619+Q9UGJ0+Q9Y478+Q13131+Q9UGI9)
# Assay: AMP-dependent Kinase enzyme assay. An in vitro enzyme assay that detects ADP turnover that is directly proportional to AMPK activity. This uses naive AMPK that is activated during the assay with MK-8722
# Assay type: functional
# Set-up: scale not given: direction of the effect not stated beside the values
# Conditions: 30 µM
row,SMILES,Percent Effect
1,CNS(=O)(=O)CC(=O)N(C1CC1)C1Cc2ccccc2C1,-3.11%
2,COCCN(CCOC)C(=O)c1cnn(C)c1C,-3.12%
3,CC(C)N1CCC(CC(=O)NCCc2cc(O)ncn2)CC1,-10.1%
4,NC(=O)c1ccc(N2CCN(CCCc3cn[nH]c3)CC2)cc1,-7.64%
5,CN(Cc1ccc([S+](C)[O-])cc1)c1cncc(Br)c1 (stereo not given),13.9%
6,CCN1CC(c2ccccc2)CC2(CCN(Cc3ncc[nH]3)CC2)C1 (stereo not given),-6.2%
7,CN(C)c1ccc(CN2CCN(c3ccc(C#N)cc3)C(=O)C2)cn1,-0.161%
8,CN(Cc1nc(CS(C)(=O)=O)no1)c1ccccc1,0.0849%
9,COc1cccc2c1CCCCN2C(=O)c1oc(C)nc1C,5.74%
10,COc1ccc2c(c1)CCCN(CC(=O)NCC1CCCO1)C2 (stereo not given),-4.46%
11,OC1CCCN(Cc2cn(CC3CCN(C4CCSCC4)CC3)nn2)C1 (stereo not given),8.15%
12,CC(Oc1cccc(Cl)c1)C(=O)Nc1cnn(CCN(C)C)c1 (stereo not given),-7.28%
13,COc1cccc2c1OCC(Cc1cc(C(=O)N3CCCC3)ccn1)C2 (stereo not given),5.36%
14,COc1ccc(OC)c(C(=O)Nc2cccnc2-n2cncn2)c1,2.13%
15,COC(=O)c1ncccc1N1CCC(C(O)c2ccccc2)CC1 (stereo not given),12.8%
16,COc1ncc(NCc2ccc(Cl)c(Cl)c2)cc1C(N)=O,18.2%
17,COc1nccc(N2CC[C@H](CO)[C@@H](O)C2)c1C#N,-6.05%
18,Cc1nsc(N2CCCN(CC(=O)N(C)C3CC3)CC2)n1,7.25%
19,COC(CNC(=O)c1ccoc1)c1cccc(Cl)c1 (stereo not given),-1.5%
20,Cc1sc2ncnc(N3CCCC3Cn3cccn3)c2c1C (stereo not given),3.42%

row,SMILES,Percent Effect
1,COc1ccc2c(c1)CCCC2CC(=O)NCC(C)(C)C(=O)O (stereo not given),0.926%
2,CN1CCOC(CNCC(=O)NCCc2ccc3c(c2)OCCO3)C1 (stereo not given),-5.82%
3,COc1ccc2c(c1)OCC(CNC1CCc3ncnn3C1)=C2 (stereo not given),7.82%
4,CN1CCN(C(=O)C2(S(C)(=O)=O)CCCC2)Cc2ccccc21,-2.88%
5,CNC(=O)c1ccc(CN(C(C)C)C(C)C)o1,-7.38%
6,Cc1noc(C)c1C(=O)N[C@@H]1CCC[C@@H](Oc2ccccc2)[C@@H]1O,19.1%
7,CCN1CCCC(NC(=O)c2ccc(C)[nH]c2=O)C1 (stereo not given),-5.78%
8,CCS(=O)(=O)NCc1nc(C)cc(N2CCOCC2)n1,0.985%
9,N#CC1COCCN1C(=O)c1cccc2cc[nH]c12 (stereo not given),5.13%
10,COCCNc1ncnc2c1CCN(C(=O)CC1CCC(=O)N1)CC2 (stereo not given),15.1%
11,CN(C)c1ncccc1CNC(=O)NCC(c1cccs1)N(C)C (stereo not given),-9.48%
12,CNC(=O)c1ccnc(N2CCCC(COc3cccc(C)c3)C2)c1 (stereo not given),29.8%
13,Cc1cccc(C2(CNC(=O)c3ccnc(N(C)C)c3)CCOCC2)c1,-0.987%
14,CCOc1ccccc1C(C(=O)O)N(C)Cc1nc(C)c[nH]1 (stereo not given),7.59%
15,Cc1ccc(Oc2cc(CN)ccn2)cc1C,-98.1%
16,CC(NCc1ccnc(OC2CCC2)c1)c1cnn(C)c1 (stereo not given),6.18%
17,O=S(=O)(NCC1(c2cccs2)CCCC1)c1cccnc1,-4.96%
18,CCN1CCN(c2ncnc3c2CCN(C(=O)C2CC2)C3)CC1,-7.12%
19,Cc1nnc2n1CCN(C(=O)C(C)Oc1ccc(C#N)cc1)C2 (stereo not given),13%
20,CCCC1(CO)CCCN(C(=O)CN2CCN(CC)CC2)C1 (stereo not given),-3.5%

# Source: ChEMBL document CHEMBL3988442, “University of Dundee, Small-Polar-MMV Screening Library” (2021)
